Values joined by “and” are separate entries in the source; they are usually repeats but may differ in a detail not shown here. Equal values may be shown once. Results filed as inconclusive are left out. Entries that show only a call come without a potency. Active and inactive are the calls of the source. Calls follow the shape of the dose curve; as a rule, active = well fitted cell-killing curve with a large enough effect; inconclusive = small, poorly fitted or top-dose-only effect; inactive = flat fitted curve, though single readings scatter.

This experiment in a line: Cellular viability qHTS for adrenocortical cancer (ACC) cell line NCI-H295R (AID 1963990). Also: nearly all actives have a fitted effect of over 60% in size. The note with it: CellTiter-Glo ATP luminescence, 48 h; series mostly up to 46.1 µM. An excerpt: PI: Naris Nilubol, MD Surgical Oncology Program, National Cancer Institute (NCI) National Institute of Health (NIH), Bethesda, Maryland Adrenocortical cancer (ACC) is a rare malignancy with poor survival outcomes and few treatment options. Currently, mitotane is the only FDA-approved therapy for ACC. Although adjuvant radiation therapy is rarely utilized, it has the potential to improve survival in select cases. Through a quantitative high-throughput drug screen (qHTS), we identified auranofin (AF), a thioredoxin reductase (TXNRD) inhibitor, as a promising candidate drug. This study aims to evaluate whether AF can enhance the efficacy of radiation therapy in the treatment of ACC. Two human ACC cell lines, SW-13 and NCI-H295R, were screened using the National Center for Advancing Translational Sciences (NCATS) Pharmaceutical Collection (NPC) and the Mechanism Interrogation PlatE (MIPE) library (~4,991 compounds). CellTiter-Glo (Cat # G7570, Promega, Madison, WI) was utilized to measure cell viability. Described herein are the results of the corresponding viability assay.
PROTOCOL TABLE (as described by Inglese J, Shamu CE and Guy RK. 2007) SEQUENCE No. (e.g., 1, 2, 3, etc.); […] (e.g., Cells, Incubation, Reagent, etc.); VALUE; DESCRIPTION. 1; Cells; 5 uL; white, solid-bottom, 1536-well tissue-culture treated plates. 2; Time; overnight culture at 37C with 5% CO2. 3; Compounds and control; 23 nL; Kalypsis pin tool (Wako USA) equipped with a 1536-well pin head to transfer to the assay plates. 4; Time; 48 hours; 37C with 5% CO2. 5; Reagent; 4 uL; CellTiter-Glo luminescent substrate mix. 6; Time; 20 min at room temperature. 7; Detection; Luminescence; ViewLux plate reader NOTES (numbers refer to Sequence numbers above) 1. NCI-H295R cells were harvested from a T175 flask and resuspended in ITS-supplemented DMEM serum-free medium at a concentration of 300 000 cells/mL. Then 5 uL of resuspended cells were dispensed into each well of white, solid-bottom, 1536-well tissue-culture-treated plates using a multidrop combi dispenser. The plates were covered with stainless steel gasket lids. 2-3. The plates were cultured overnight at 37C with 5% CO2. Twenty-three nL of compounds (eight selected concentrations from the NPC / MIPE) or positive control (10 mM stock of bortezomib) in DMSO was transferred to each well of the assay plate using a pin tool (Kalypsys, San Diego, CA, USA). The final concentration of the compounds in the 5 uL assay volume ranged from 0.5 nM to 46 uM. 4-6. After 48 hours of incubation at 37C and 5% CO2, 4 uL of CellTilter-Glo luminescent substrate mix (Promega, Madison, WI, USA) was added to each well. Then the plates were incubated for 20 minutes at room temperature. 7. After incubation, luminescence was measured using a ViewLux plate reader (PerkinElmer, Waltham, MA, USA) with a clear filter was used to measure the number of metabolically competent cells. To determine compound activity in the qHTS assay, the titration-response data for each sample was plotted and modeled by a four-parameter logistic fit yielding IC50 and efficacy (maximal response) values. Raw plate reads for each titration point were normalized relative to positive control ([…], 100% inhibition) and DMSO-only wells (basal, 0%). REFERENCES: Inglese J, Shamu CE and Guy RK, Reporting data from high throughput screening of small molecule libraries, Nature Chemical Biology, 2007, 3(8): 438-441. doi.org/10.1038/nchembio0807-438.
For the compound `CC(=O)Oc1ccccc1C(=O)Nc1ncc([N+](=O)[O-])s1`, the Potency entry was “inactive”.
With `NS(=O)(=O)c1cc2c(cc1Cl)NC(C1CC3C=CC1C3)NS2(=O)=O` (stereo not given) the entry was “inactive”; with `COc1c(N2C[C@@H]3CCCN[C@@H]3C2)c(F)cc2c(=O)c(C(=O)O)cn(C3CC3)c12`, “inactive”.
With `Cn1cc(-c2[nH]c3cc(NC(=O)[C@H](N)C4CCCCC4)cc4c3c2C=NNC4=O)cn1` the entry was “inactive”; with `CCN(CC)CCNC(=O)c1cc(Cl)c(N)cc1OC`, “inactive”; with `COc1ccc(-c2c(-c3ccc(O)cc3O)n[nH]c2C)cc1`, “inactive”.
With `C[C@@H]1CCC[C@H](C)N1` the entry was “inactive”; with `Cc1ccccc1-n1nc(-c2c(-c3ccc(F)cc3)nn3c2NC[C@@H](CO)C3)ccc1=O`, “inactive”.
For `NC1(c2ccc(-c3nc4ccn5c(=O)[nH]nc5c4cc3-c3ccccc3)cc2)CCC1`, the Potency is 10.3 µM (active) and 7.94 µM (active).
For the compound `COC(=O)Nc1nc2ccc(S(=O)c3ccccc3)cc2[nH]1` (stereo not given), the Potency is 4.47 µM (active) and 259 nM (active).
With `Cc1ccccc1C(OCCN(C)C)c1ccccc1` (stereo not given) the entry was “inactive”; with `OCC(O)CS` (stereo not given), “inactive”.
The entry for `C[C@H]1COc2c(C3(N)CC3)c(F)cc3c(=O)c(C(=O)O)cn1c23` is “inactive”; for `C[C@H]1COc2c(N3CCN(C)CC3)c(F)cc3c(=O)c(C(=O)O)cn1c23` it is “inactive”.
The figure for `CN(C)CCCN1c2ccccc2CCc2ccc(Cl)cc21` is 25.1 µM (active); for `O=C1C(O)=C(O)C(=O)C(O)=C1O` it is “inactive”; for `NC(=O)c1cnccn1` it is “inactive”.
As for `CCCCOc1nc(N)c2c(n1)N(Cc1cccc(CN3CCCC3)c1)CC(=O)N2`, the Potency result is “inactive”.
With `C1CCN2C[C@@H]3C[C@@H](CN4CCCC[C@@H]34)[C@H]2C1` the entry was “inactive”; with `O=S(=O)(O)c1ccc(O)cc1`, “inactive”; with `CN(C)CCOc1ccccc1Cc1ccccc1`, “inactive”.
In the case of `Cn1c([N+](=O)[O-])cnc1COC(N)=O`, the Potency entry was “inactive”.
The entry for `CN/C(=C\[N+](=O)[O-])NCCSCc1csc(CN(C)C)n1` is “inactive”; for `COc1cc(C)c(Sc2cnc(NC(=O)c3ccc(CNC(C)C(C)(C)C)cc3)s2)cc1C(=O)N1CCN(C(C)=O)CC1` (stereo not given) it is 8.91 µM (active); for `CC(C)C[C@H](NC(=O)[C@H](Cc1ccccc1)NC(=O)OCc1ccccc1)C(=O)C=O` it is “inactive”.
Turning to `Nc1cc(=O)[nH]c(N)n1`, the Potency entry was “inactive”.
For the compound `O=C(OCCOCCO)c1ccccc1Nc1cccc(C(F)(F)F)c1`, the Potency is 25.9 µM (active).
With `O=c1ccn([C@@H]2O[C@H](CO)[C@H](O)[C@@H]2F)c(=O)[nH]1`, the Potency entry was “inactive”.
The entry for `NS(=O)(=O)c1cc(C2(O)NC(=O)c3ccccc32)ccc1Cl` (stereo not given) is “inactive”; for `Cc1ccc(-c2ccc3ncc4c(c3n2)n(C2CCN(C(=O)[C@H](C)O)CC2)c(=O)n4C)cn1` it is 0.141 µM (active).
With `CS(=O)(=O)N1CCN(Cc2cc3nc(-c4cccc5[nH]ncc45)nc(N4CCOCC4)c3s2)CC1` the figure was 2.24 µM (active).
With `CC(C)C(=O)Nc1ccc([N+](=O)[O-])c(C(F)(F)F)c1` the entry was “inactive”.
`CN1CC[C@@H](NC(=O)Nc2ccc(C#N)cc2)C[C@@H]1c1nc2ccccc2[nH]1`: the Potency entry is “inactive”.
With `C=C1CCC[C@]2(C)C=C3OC(=O)C(C)=C3C[C@@H]12` the entry was “inactive”; with `O=C1CCc2ccc(OCCCCN3CCN(c4cccc(Cl)c4Cl)CC3)cc2N1`, “inactive”.
With `O=C(O)C1=CC(O)C(O)[C@H](O)C1` (stereo not given in full) the entry was “inactive”; with `C/C(=C\C(=O)Nc1ccccc1C(=O)O)c1ccc2ccccc2c1`, 28.2 µM (active); with `C[C@H]1Oc2cc(cnc2N)-c2c(nn(C)c2C#N)CN(C)C(=O)c2ccc(F)cc21`, 17.8 µM (active).
As to `Nc1nc(NCCNc2ncc(-n3ccnc3)c(-c3ccc(Cl)cc3Cl)n2)ccc1[N+](=O)[O-]`, the Potency entry was “inactive”.
With `COc1cc2c(cc1OC(C)C)[C@H](c1ccc(Cl)cc1)N(c1ccc(N(C)CC3CCC(N4CCN(C)C(=O)C4)CC3)cc1)C(=O)C2` (stereo not given in full) the figure was 22.4 µM (active).

These data come from PubChem BioAssay (NCATS).
